In PubChem BioAssay:

Tests used:
[1] = inhibitors of PAF-induced NFkB signaling in CF airway cells, dose response, cell-based, uHTS hits, panel, cytotoxicity readout (AID 624344); conditions: CF bronchial epithelial cells, PAF-induced NFkB reporter inhibition, with PAF, run 1; at 79 µM (top of the series) unless noted
[2] = as above; conditions: CF bronchial epithelial cells, PAF-induced NFkB reporter inhibition, with PAF, run 2; at 79 µM (top of the series) unless noted

SMILES | inhibition [1] | inhibition [2]
Cc1c(-c2ccccc2)oc2c(C(=O)N3CCN(c4ccc([N+](=O)[O-])cc4)CC3)cccc2c1=O | 105% | 93.8%
CCOc1ccccc1N1CCN(C(=O)c2cc(-c3cc(OC)ccc3OC)nc3ccccc23)CC1 | 107% | 104%
O=C(Oc1ccc(F)cc1C(=O)/C=C/c1cccs1)c1cccc([N+](=O)[O-])c1 | 49.3% | 40.3%
Cc1cccc(C(=O)N[C@H](C(=O)Nc2nc3ccccc3[nH]2)C(C)C)c1 | 101% | 70.1%
CN(C)c1ccc(-c2nn3c(-c4ccccc4Cl)nnc3s2)cc1 | 102% | 65.9%
O=C(/C=C/c1cccs1)Nc1cccc(NC(=O)/C=C/c2cccs2)n1 | 97.2% | 96.4%
CCN1CCN(Cc2ccc(NC(=O)c3ccc(C)c(NC(=O)c4ccno4)c3)cc2C(F)(F)F)CC1 | 105% | 83.4%
CC(C)[C@H](CO)Nc1nc(NCc2ccc(S(N)(=O)=O)cc2)c2ncn(C(C)C)c2n1 | 107% | 110%
CN(c1ncnc(N)c1[N+](=O)[O-])C1CCS(=O)(=O)C1 (stereo not given) | 96.8% | 104%
C=CCN(CC=C)c1ncnc2[nH]ncc12 | 99.9% | 109%
COc1cc2c(Cc3ccccc3)cncc2cc1O | 107% | 96.3%
CNc1ccc2ncc(-c3cccc(C(=O)N(C)C)c3)n2n1 | 111% | 106%
CCOC(=O)N1CCC(NC(=O)c2ccc3c(c2)N=C(C)c2c(C)ccc(C)c2S3)CC1 | 92.2% | 115%
CC(C)c1ccccc1NC(=O)COC(=O)c1c2c(nc3ccccc13)CCN(Cc1ccccc1)C2 | 76.4% | 90.6%
O=C(NCCc1ccc(F)cc1)c1coc(=O)c(Br)c1 | 82% | 83.4%
O=C(NCc1nc(-c2ccc(C(F)(F)F)cc2)no1)Nc1cc(Cl)cc(Cl)c1 | 97.9% | 114%
O=C(c1nnsc1S(=O)c1ccc(Cl)cc1)N1CCOCC1 (stereo not given) | 95.6% | 110% [at 19.8 µM]
C/C(=N/NC(=O)c1cccs1)c1ccc(NC(=O)COc2ccc(Cl)cc2)cc1 | 87% | 72.9%

SMILES | inhibition [1] | inhibition [2]
Clc1ccc(-c2csc3ncnc(N4CCc5ccccc5C4)c23)cc1 | 103% | 112%
CCC1=Nc2cc(C(=O)NCc3ccco3)ccc2Sc2ccc(C)cc21 | 99.5% | 92.2%
Oc1ccc(C[C@H]2CNC(=S)N2CC2CCCN2C[C@H](Cc2ccc(O)cc2)N2C[C@H](Cc3ccc(O)cc3)N(CC3CCCCC3)C2=S)cc1 (stereo not given in full) | 101% | 105%
Cc1cc(C)c(C#N)c(SCC(=O)c2ccc(Cl)cc2Cl)n1 | 111% | 101%
CC1CCN(Cc2c(C(=O)N/N=C/c3ccc(C(C)(C)C)cc3)nnn2-c2nonc2N)CC1 | 98.1% | 108%
CCc1cc(-c2[nH]ncc2-c2ccc(OC)cc2)c(O)cc1O | 115% | 104%
COCCN1Cc2cccc(C(=O)Nc3cccc(-c4nc5ccccc5[nH]4)c3)c2C1=O | 95.8% | 114%
CCSc1nsc(NC(=O)Nc2cccc(OC)c2)n1 | 102% | 113%
Cc1ccc(S(=O)(=O)Nc2cccc3cccnc23)c([N+](=O)[O-])c1 | 101% [at 39.5 µM] | 94.2% [at 39.5 µM]
CC(C)C[C@@H](CN1CCCC1CN1C(=S)NC[C@@H]1Cc1ccc(O)cc1)N1C[C@H](Cc2ccc(O)cc2)N(CC2CCCCC2)C1=S (stereo not given in full) | 102% | 107%
CC1Sc2ccc(Cl)cc2-c2nc(N)ncc21 (stereo not given) | 102% | 108%
CC(=O)Oc1ccc(N(C(C)=O)S(=O)(=O)c2cccs2)c2ccccc12 | 92.7% | 62.6%
CN(C)C=Nc1c(C(=O)c2ccccc2)sc2nccc(N(C)C)c12 | 100% | 105%
Cc1nn(-c2cccc(Cl)c2)c2nc(C(F)(F)F)[nH]c(=O)c12 | 96% | 79.8%
Cc1c(O)ccc2c(-c3ccccc3)cc(=O)oc12 | 105% | 114%
Cn1c(N2CCN(C(c3ccccc3)c3ccccc3)CC2)nc2c1c(=O)[nH]c(=O)n2C | 108% | 104%
N#Cc1c(-c2ccc(Cl)cc2)n(O)c2ccccc12 | 111% | 103%
